TEAD-YAP block = TEAD-YAP interaction inhibition, primary screen, TEAD-YAP interaction inhibitor project, luminescence, HEK-TIYL cells; TEAD-Gal4/YAP UAS-luciferase luminescence; inhibition, % at 9.12 µM; 640,000 tested, 1.4% active; AID 1259422, 2018; in the data active = inhibition above about 32%;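 also: 0% = median of test compound wells and 100% = reference inhibitor wells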
FBW7 activator = FBW7 E3 ligase activators, primary screen, biochemical, AlphaScreen, human | AID 1259310, 2017 | normalized activity (activation), % at 26.1 µM | 650,000 tested, 0.13% active | AlphaScreen FBW7–phospho-cyclin E peptide binding, activator screen; in the data active = normalized activity above about 1.9%;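 also: purified mutant Fbw7 with reduced substrate affinity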
GPR151 ag = activators of human GPR151, primary screen, cell-based, PathHunter beta-arrestin, luminescence; PathHunter beta-arrestin GPR151 cells; activation, % at 11.2 µM; 650,000 tested, 1% active; AID 1508602, 2020; in the data active = activation above about 4.9%;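 also: 0% = median of compound wells and 100% = cells with positive control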
Target sequence (Q8TDV0 whole entry, looked up): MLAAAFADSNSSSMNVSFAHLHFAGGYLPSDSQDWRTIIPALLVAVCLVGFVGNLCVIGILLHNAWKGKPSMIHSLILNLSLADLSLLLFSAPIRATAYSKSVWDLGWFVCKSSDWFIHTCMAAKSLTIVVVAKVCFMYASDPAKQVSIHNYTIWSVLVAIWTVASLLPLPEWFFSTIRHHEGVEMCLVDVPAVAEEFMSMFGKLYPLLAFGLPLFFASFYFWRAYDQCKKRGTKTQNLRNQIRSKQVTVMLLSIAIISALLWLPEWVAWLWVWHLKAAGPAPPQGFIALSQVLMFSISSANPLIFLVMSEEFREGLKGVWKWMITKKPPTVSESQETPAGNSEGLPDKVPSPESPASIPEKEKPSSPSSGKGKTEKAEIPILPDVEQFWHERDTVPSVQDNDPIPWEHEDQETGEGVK
MITF primary = MITF inhibitors, primary screen, biochemical, AlphaScreen, human; AlphaScreen MITF homodimerization, bead proximity signal; Microphthalmia-associated transcription factor (Homo sapiens), O75030; 650,000 tested, 0.91% active; inhibition, % at 2.6 µM; in the data active = inhibition above about 50%;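 also: 0% = vehicle wells with protein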
MITF inh conf = MITF inhibitors, retest of hits, confirmation, biochemical, AlphaScreen, triplicate; inhibition, % at 2.6 µM; AlphaScreen MITF homodimerization, biotin/His-MITF beads; AID 1259372, 2018; 4,700 tested, 16% active; shares compounds with MITF primary;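 active = inhibition above a cutoff derived from the DMSO control wells, cut at about 28% in these data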;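 also: 0% = MITF dimer wells with DMSO only; inhibitors lower the bead chemiluminescence by keeping MITF from dimerizing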
AlphaScreen DR = AlphaScreen optical interference compounds, dose response, counter-screen, biochemical, HTS | shares compounds with MITF primary | 480 tested, 6% active | IC50, µM | AlphaScreen optical interference counterscreen, cell-free; call rule not given here
AlphaScreen intf2 = AlphaScreen optical interference compounds, counter-screen for MITF inhibitor project, biochemical, triplicate | LysRS AlphaScreen counterscreen, signal interference | shares compounds with MITF primary | inhibition, % at 2.6 µM | 4,700 tested, 7.6% active;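 active = inhibition above a cutoff derived from the DMSO control wells, cut at about 30% in these data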
* hit, by the source's call. The list is not random: actives were taken first. Their share in the collection is about 3.5%.

CCOc1ccc(C(=O)NC(=S)Nc2cccnc2)cc1[N+](=O)[O-] was read as TEAD-YAP block 27.2, FBW7 activator 0.0, GPR151 ag 0.2 and MITF primary -7.0.
`OC(CNCC1CCCO1)COc1ccc(OCC(O)CNCC2CCCO2)cc1` (configuration not stated) gave TEAD-YAP block 2.0, FBW7 activator 0.0, GPR151 ag 1.1 and MITF primary 9.2.
For Cc1cnc(CNc2cc(-c3cccnc3)nc(-c3cccnc3)n2)nc1 the results were TEAD-YAP block 5.6, FBW7 activator -0.5, GPR151 ag -0.5, MITF primary 77.9*, MITF inh conf 13.4 and AlphaScreen intf2 26.4.
For COc1cc(CN2CCN(Cc3cccnc3)CC2)cc(OC)c1O the results were TEAD-YAP block 0.6, FBW7 activator 0.1, GPR151 ag -1.7, MITF primary 65.7*, MITF inh conf 4.3 and AlphaScreen intf2 6.8.
Cc1nc(C)n(-c2ccc(Nc3nccc(-c4cc(F)cc(N5CCCC5)c4)n3)cc2)n1 was read as TEAD-YAP block 1.0, FBW7 activator 0.0, GPR151 ag -0.1 and MITF primary -2.6.
Screening O=C1NC(=O)/C(=C\c2cc(Cl)c(O)c(Br)c2)N1 returned TEAD-YAP block -1.7, FBW7 activator 0.0, GPR151 ag -0.4 and MITF primary 5.4.
Screening O=C(OC1(C(F)(F)F)C(=O)Nc2cc3c(cc21)OCO3)c1ccc(Cl)nc1 (configuration not stated) returned TEAD-YAP block -3.2, FBW7 activator -0.3, GPR151 ag 0.4, MITF primary 81.4*, MITF inh conf 70.6*, AlphaScreen DR >7.12 and AlphaScreen intf2 -24.8.
For CC(C)SC(=N)N the results were FBW7 activator 0.1, GPR151 ag 1.1 and MITF primary -2.3.
For CC1=CC(=O)C(C(C)C)=C/C1=N\S(=O)(=O)c1ccc(C)cc1 the results were TEAD-YAP block -8.1, FBW7 activator 0.0, GPR151 ag 2.0 and MITF primary -2.7.
For CCC(C)NC(=O)CN(Cc1ccc(F)cc1)S(=O)(=O)c1ccc(Cl)cc1 (configuration not stated) the results were TEAD-YAP block 0.3, FBW7 activator -0.3, GPR151 ag -0.4, MITF primary 69.7*, MITF inh conf -13.1 and AlphaScreen intf2 -5.8.
CCN(CCN(C)C)Cc1ccc(F)c(F)c1 was read as TEAD-YAP block 2.6, FBW7 activator 0.0, GPR151 ag -0.5, MITF primary 59.6*, MITF inh conf -0.1 and AlphaScreen intf2 -5.2.
For Cn1c(-c2cccc([N+](=O)[O-])c2)cnc1NCc1ccc(F)cc1 the results were TEAD-YAP block -4.2, FBW7 activator -0.1, GPR151 ag 0.4 and MITF primary 38.0.
Screening CCCS(=O)(=O)N1CCN(CC2CC=CCC2)CC1 (configuration not stated) returned TEAD-YAP block 10.1, FBW7 activator 0.0, GPR151 ag 0.2 and MITF primary 32.1.
O=P(O)(O)CC(CN1CCCCC1)P(=O)(O)O (configuration not stated) was read as TEAD-YAP block -8.4, FBW7 activator 0.0, GPR151 ag -1.3 and MITF primary 9.2.
For O=C(Nc1nc(-c2ccc(Br)s2)cs1)c1ccccc1Oc1ccccc1 the results were TEAD-YAP block -2.2, FBW7 activator -0.1, GPR151 ag 0.5 and MITF primary 4.5.
`CN(C)c1c([N+](=O)[O-])cc([N+](=O)[O-])c2cccnc12` gave TEAD-YAP block 6.8, FBW7 activator -0.6, GPR151 ag 1.1, MITF primary 54.0*, MITF inh conf 19.2 and AlphaScreen intf2 68.0*.
`O=C(Nc1ccc2c(c1)OCO2)c1ccnc(N2CCN(c3ccccn3)CC2)c1` gave TEAD-YAP block -6.3, FBW7 activator 0.3, GPR151 ag -0.9 and MITF primary -0.8.
For CCOC(=O)C1CCN(C/C=C/c2ccccc2[N+](=O)[O-])CC1 the results were TEAD-YAP block 5.0, FBW7 activator 0.6, GPR151 ag -1.1, MITF primary 53.8*, MITF inh conf -13.0 and AlphaScreen intf2 -6.7.
Screening CCc1ccc(NC(=O)c2cc(S(=O)(=O)N3CCN(c4cccc(C)c4)C(C)C3)ccc2F)cc1 (configuration not stated) returned TEAD-YAP block -13.8, FBW7 activator -0.1, GPR151 ag 0.6 and MITF primary -1.1.
`COc1ccc(S(=O)(=O)N2CCN(c3ccccc3OC)CC2)cc1C(=O)O` gave TEAD-YAP block 12.3, FBW7 activator 0.0, GPR151 ag 0.6 and MITF primary -1.4.
For O=C(Nc1nc2c(s1)CCCC2)c1ccccc1I the results were TEAD-YAP block -75.0, FBW7 activator -0.1, GPR151 ag 2.3 and MITF primary -1.9.
`COc1cccc(CN2CCN(C(=O)c3cccnc3)CC2)c1OC` gave TEAD-YAP block -0.2, FBW7 activator -0.2, GPR151 ag -1.2, MITF primary 76.9*, MITF inh conf 9.3 and AlphaScreen intf2 11.3.
`COCCn1c(SCC(=O)N(C)Cc2ccccc2)nc2cc(C(=O)OC)ccc2c1=O` gave TEAD-YAP block 4.5, FBW7 activator -0.1, GPR151 ag -0.9 and MITF primary -12.7.
For CCCN1CCN(Cc2csc(Nc3ccc(C)cc3)n2)CC1 the results were TEAD-YAP block 8.2, FBW7 activator -0.1, GPR151 ag 0.2, MITF primary 61.5*, MITF inh conf 8.9 and AlphaScreen intf2 19.7.
For CCCC(C)NC(=O)CSc1nc(N)cc(N)n1 (configuration not stated) the results were TEAD-YAP block 2.4, FBW7 activator 0.0, GPR151 ag 1.3 and MITF primary -13.0.
`COc1cccc(CN2CCN(C(=O)Nc3cccc(Cl)c3)CC2)c1` gave TEAD-YAP block -5.8, FBW7 activator 0.0, GPR151 ag -1.0, MITF primary 51.0*, MITF inh conf 3.2 and AlphaScreen intf2 10.5.
For COc1cccc(CN2CCN(C(=O)c3ccco3)CC2)c1OC the results were TEAD-YAP block -4.6, FBW7 activator 0.3, GPR151 ag -0.1, MITF primary 57.2*, MITF inh conf 7.9 and AlphaScreen intf2 17.7.
COc1ccc(Nc2ncc(-c3ccc(O)cc3)n3ccnc23)cc1 was read as TEAD-YAP block -10.1, FBW7 activator 0.1, GPR151 ag -1.2 and MITF primary -23.0.
O=C(NCc1ccco1)C1CCN(Cc2cccc(Cl)c2Cl)CC1 was read as TEAD-YAP block 5.6, FBW7 activator 0.2, GPR151 ag -0.2, MITF primary 51.0*, MITF inh conf -1.2 and AlphaScreen intf2 -2.0.
`Cc1cc(C)cc(N2C(=O)NC(=O)/C(=C\c3ccc([N+](=O)[O-])o3)C2=O)c1` gave TEAD-YAP block 0.5, FBW7 activator 0.2, GPR151 ag -0.4 and MITF primary 36.9.
